This note sets out measurements from PubChem BioAssay (Tox21).

A short description of experiment [1]: qHTS assay to test for compound auto fluorescence at 535 nm (green) in HEK293 cells (AID 720680).
A short description of experiment [2]: qHTS assay to test for compound auto fluorescence at 460 nm (blue) in HEK293 cell free culture (AID 720681). In outline: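 Test compounds were pinned into cell-free culture medium (DMEM with 10% FBS) and fluorescence was read directly at Ex/Em 405/460 nm. Signals were expressed as fluorescence equivalents of triamterene, with DMSO vehicle as control.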
In general terms: Quantitative high-throughput screening tests each substance at several concentrations.

Experiment [3] can be described thus: qHTS assay to test for compound auto fluorescence at 535 nm (green) in HEK293 cell free culture (AID 720682). In outline: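 Fluorescein serves as the green reference fluorophore; each compound's intrinsic emission at 535 nm (excitation 485 nm) is reported as an equivalent amount of that dye, measured in serum-containing DMEM without cells.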
Experiment [4] in a line: qHTS assay to test for compound auto fluorescence at 590 nm (red) in HEK293 cell free culture (AID 720683). In outline:
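Tox21 10K library compounds were pinned into cell-free DMEM with 10% FBS and fluorescence was read at excitation 540 nm. Activity is expressed as Rose Bengal sodium equivalency.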

Experiment [5] in a line: qHTS assay to test for compound auto fluorescence at 590 nm (red) in HepG2 cell free culture (AID 720684). An outline of the steps:
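Measured in medium alone (MEM containing 10% FBS) following pintool addition of compound; emission at 590 nm with 540 nm excitation, referenced to Rose Bengal sodium.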

Experiment [6] can be described thus: qHTS assay to test for compound auto fluorescence at 460 nm (blue) in HepG2 cell free culture (AID 720685). In outline:
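Compound (23 nL) or DMSO pinned into cell-free MEM with 10% FBS; blue fluorescence read at 405/460 nm excitation/emission, expressed as auto-fluorescence equivalency to triamterene.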

A short description of experiment [7]: qHTS assay to test for compound auto fluorescence at 535 nm (green) in HepG2 cell free culture (AID 720686).
Experiment [8] in a line: qHTS assay to test for compound auto fluorescence at 460 nm (blue) in HepG2 cells (AID 720687). An outline of the steps: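 Cells (2,000/well in MEM with 10% FBS) attached overnight at 37 C, then were exposed to compound or DMSO for 1 hr at 37 C, 5% CO2. Fluorescence read at Ex/Em 405/460 nm, expressed as triamterene-equivalent signal.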
Experiment [9] deals with Glucocorticoid receptor (Homo sapiens) (UniProt P04150). The experiment is described as follows: qHTS assay to identify small molecule agonists of the glucocorticoid receptor (GR) signaling pathway (AID 720691; active means well fitted activation curve with a large enough effect in the signal ratio in the repeat runs, not every such curve was filed as active; the % refers to the signal ratio). An outline of the steps: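 Reporter read-out: fluorescence intensity following 2 h room-temperature LiveBLAzer B/G FRET substrate loading. Prior step: GR-bla HeLa cells held 4 h, then treated 18 h at 37 C.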

Experiment [10] has the same target. The experiment is described as follows: qHTS assay to identify small molecule antagonists of the glucocorticoid receptor (GR) signaling pathway (AID 720692; active means well fitted inhibition curve with a large enough effect in the signal ratio in the repeat runs, not every such curve was filed as active; the % refers to the signal ratio). An outline of the steps: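 Dexamethasone (5 nM final) stimulated a stably integrated GRE-beta-lactamase reporter in HeLa cells during 18 h co-incubation with compounds; signal was quantified as fluorescence intensity of B/G FRET substrate after 2 h.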

Experiment [11] can be described thus: qHTS assay to identify small molecule antagonists of the glucocorticoid receptor (GR) signaling pathway - cell viability counter screen (AID 720693). Further: nearly all actives have a fitted effect of over 55% in size.
Experiment [12] can be described thus: qHTS assay for identifying genotoxic compounds that show differential cytotoxicity against isogenic chicken DT40 cell lines with known DNA damage response pathways - wild type cell line (AID 743012). Further: nearly all actives have a fitted effect of over 60% in size. Further: potency means the concentration at half of the fitted maximal effect. In outline:
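Using parental DT40 (300 cells/well), compounds delivered in DMSO incubate 40 h at 37 C/5% CO2. CellTiter-Glo reagent then stands 30 min at room temperature, and luminescence gives cell viability.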

Experiment [13] can be described thus: qHTS assay for identifying genotoxic compounds that show differential cytotoxicity against isogenic chicken DT40 cell lines with known DNA damage response pathways - Rev3 mutant cell line (AID 743014). Further: nearly all actives have a fitted effect of over 55% in size. Further: potency means the concentration at half of the fitted maximal effect.
Experiment [14] in a line: qHTS assay for identifying genotoxic compounds that show differential cytotoxicity against isogenic chicken DT40 cell lines with known DNA damage response pathways - Rad54/Ku70 mutant cell line (AID 743015). Further: nearly all actives have a fitted effect of over 60% in size. Further: potency means the concentration at half of the fitted maximal effect.
Experiment [15] is described as follows: qHTS assay to identify small molecule antagonists of the androgen receptor (AR) signaling pathway - cell viability counter screen (AID 743033; further: nearly all actives have a fitted effect of over 45% in size).
Experiment [16] in a line: qHTS assay to identify small molecule antagonists of the androgen receptor (AR) signaling pathway using the MDA cell line - cell viability counter screen (AID 743041; further: nearly all actives have a fitted effect of over 45% in size). An outline of the steps:
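Viability counter screen run alongside the AR antagonist reporter: cells seeded 5 h before compound, R1881 added, 16 h incubation at 37C without CO2, fluorescent CellTiter-Fluor signal quantified.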

In experiment [17] the target is Androgen receptor (Homo sapiens) (UniProt P10275). The experiment is described as follows: qHTS assay to identify small molecule antagonists of the androgen receptor (AR) signaling pathway (AID 743035; active means well fitted inhibition curve with a large enough effect in the signal ratio in the repeat runs, not every such curve was filed as active; the % refers to the signal ratio). An outline of the steps: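 Using qHTS, AR-UAS-bla GripTite HEK293 cells received compound, then R1881, and were cultured 16 h at 37C/5% CO2 before a 2 h room-temperature LiveBLAzer B/G FRET substrate step and fluorescence measurement.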

Experiment [18] has the same target. The experiment is described as follows: qHTS assay to identify small molecule agonists of the androgen receptor (AR) signaling pathway using the MDA cell line (AID 743040; further: nearly all actives have a fitted effect of over 20% in size). In outline:
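Luminescence from ONE-Glo, read after 30 min at room temperature, reflects MMTV-driven luciferase in MDA-kb2 cells (AR- and GR-responsive). Treatment lasted 16 h at 37C, 0% CO2.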

The target is the same in experiment [19]. The experiment is described as follows: qHTS assay to identify small molecule antagonists of the androgen receptor (AR) signaling pathway using the MDA cell line (AID 743042; further: nearly all actives have a fitted effect of over 55% in size). In outline: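 MDA-kb2 cells (human breast carcinoma, stably carrying an MMTV-luciferase reporter responsive to AR and GR) were plated at 3,000 cells/well and preincubated 5 hr at 37C, then given compound plus R1881 agonist for 16 h. ONE-Glo luminescence was read.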

The nature of experiment [20]: qHTS assay to identify small molecule antagonists of the thyroid receptor (TR) signaling pathway - cell viability counter screen (AID 743064). Further: nearly all actives have a fitted effect of over 50% in size. Further: potency means the concentration at half of the fitted maximal effect. An outline of the steps: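 Fluorescence from CellTiter-Fluor, added after 23.5 h exposure at 37 °C, reported viability of GH3.TRE-Luc cells co-treated with compound and 1 nM T3. Measured in the same wells as the luciferase TR readout.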

A number with no mark means an inactive call. Inconclusive results are not listed. Activity calls are given as the source filed them. Unless noted, the call rests on the fitted dose curve; in most records, active means well fitted curve in the direction sought with a large enough effect in the repeat runs; inconclusive means weak or mixed curves; inactive means no such curve, though single readings can be large; an effect the other way counts as inactive or inconclusive.
On the % scale 0 is the no-effect control and ±100 the full control effect.

Chain of Glucocorticoid receptor (Homo sapiens) (P04150 whole entry, looked up): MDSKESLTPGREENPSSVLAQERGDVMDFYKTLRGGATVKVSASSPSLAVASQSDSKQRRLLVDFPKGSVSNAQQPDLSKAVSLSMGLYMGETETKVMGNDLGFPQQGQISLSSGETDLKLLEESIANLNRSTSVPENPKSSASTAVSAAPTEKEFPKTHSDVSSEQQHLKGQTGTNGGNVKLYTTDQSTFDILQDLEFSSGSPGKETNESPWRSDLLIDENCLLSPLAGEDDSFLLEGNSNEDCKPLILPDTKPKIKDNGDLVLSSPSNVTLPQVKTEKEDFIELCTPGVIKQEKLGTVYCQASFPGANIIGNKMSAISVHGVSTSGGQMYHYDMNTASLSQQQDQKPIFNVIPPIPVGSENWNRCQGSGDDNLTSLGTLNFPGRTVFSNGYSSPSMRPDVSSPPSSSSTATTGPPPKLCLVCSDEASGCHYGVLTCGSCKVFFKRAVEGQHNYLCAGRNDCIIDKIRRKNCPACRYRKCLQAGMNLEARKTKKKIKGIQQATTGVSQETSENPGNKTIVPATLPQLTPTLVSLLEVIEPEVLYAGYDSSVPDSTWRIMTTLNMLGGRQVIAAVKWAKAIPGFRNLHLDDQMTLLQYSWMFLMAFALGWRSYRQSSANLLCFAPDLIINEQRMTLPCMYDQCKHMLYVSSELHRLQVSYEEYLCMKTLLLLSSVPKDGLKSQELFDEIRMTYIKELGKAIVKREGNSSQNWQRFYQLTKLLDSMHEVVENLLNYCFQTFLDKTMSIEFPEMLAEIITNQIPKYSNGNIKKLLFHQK
Chain of Androgen receptor (Homo sapiens) (P10275 whole entry, looked up): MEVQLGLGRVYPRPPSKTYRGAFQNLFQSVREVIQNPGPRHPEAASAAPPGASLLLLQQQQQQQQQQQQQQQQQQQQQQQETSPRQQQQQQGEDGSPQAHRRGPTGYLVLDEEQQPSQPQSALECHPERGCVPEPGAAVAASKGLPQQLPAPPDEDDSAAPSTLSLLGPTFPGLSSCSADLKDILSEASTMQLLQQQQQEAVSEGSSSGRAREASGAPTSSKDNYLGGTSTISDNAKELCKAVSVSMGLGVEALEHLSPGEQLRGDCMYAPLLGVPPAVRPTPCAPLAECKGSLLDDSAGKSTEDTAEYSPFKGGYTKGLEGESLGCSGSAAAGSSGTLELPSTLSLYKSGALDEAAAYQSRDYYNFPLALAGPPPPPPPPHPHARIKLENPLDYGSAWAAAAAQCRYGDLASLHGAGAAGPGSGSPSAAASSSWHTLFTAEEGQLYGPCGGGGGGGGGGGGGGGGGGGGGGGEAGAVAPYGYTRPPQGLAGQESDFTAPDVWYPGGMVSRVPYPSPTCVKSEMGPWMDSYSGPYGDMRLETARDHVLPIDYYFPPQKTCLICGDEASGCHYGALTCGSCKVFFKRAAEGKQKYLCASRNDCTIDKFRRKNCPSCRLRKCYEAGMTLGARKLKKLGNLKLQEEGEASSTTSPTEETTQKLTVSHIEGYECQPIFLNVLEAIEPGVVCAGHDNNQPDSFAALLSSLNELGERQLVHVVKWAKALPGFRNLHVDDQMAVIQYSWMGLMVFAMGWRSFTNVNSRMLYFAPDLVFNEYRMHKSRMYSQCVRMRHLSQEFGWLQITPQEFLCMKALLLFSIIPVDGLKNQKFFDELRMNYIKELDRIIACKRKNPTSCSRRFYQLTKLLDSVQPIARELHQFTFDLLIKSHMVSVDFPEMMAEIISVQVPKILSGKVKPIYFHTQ

For the compound `CCCC1CCC(=O)O1` (stereo not drawn), the call in experiment [1], in experiment [2], in experiment [3], in experiment [4], in [5] and in [6] was inactive. Further, the compound was called inactive in experiment [7], in experiment [8], in experiment [11] and in experiment [15]. The Potency result in [9], in experiment [10], in experiment [12], in experiment [13], in experiment [14] and in experiment [16] was “inactive” throughout.

Consider `OCCN(CCO)CCN(CCO)CCO`, for which the compound was classed as inactive in experiment [1], in experiment [2], in experiment [3], in experiment [4], in experiment [5] and in experiment [6]. Moreover, the call in experiment [7], in experiment [8], in experiment [11], in experiment [15] and in experiment [19] was inactive. The Potency entry in experiment [9], in [10], in [12], in [14], in experiment [17] and in experiment [18] was “inactive” each time. In addition, the Potency result in [16] and in experiment [20] was “inactive” throughout.

On to `CN(C)C(=O)NC1(c2ccccc2)CCN(CCC[C@]2(c3ccc(Cl)c(Cl)c3)CCCN(C(=O)c3ccccc3)C2)CC1`, for which, in experiment [1], the fluorescence, % of fluorescein was -0.116% [at 18.6 µM]. Also, the fluorescence, % of fluorescent control in experiment [2] is 0.05% [at 18.6 µM]; in [4], -0.159% [at 18.6 µM]; in [6], -0.114% [at 18.6 µM]; in experiment [8] it was -0.0586% [at 18.6 µM]. Also, the activity change in experiment [3] was 0.0134% [at 18.6 µM]. For the same compound, the fluorescence, % of Rose Bengal in experiment [5] was -0.0596% [at 18.6 µM]. Also, in [7], the fluorescence, % of fluorescein control is 0.0302% [at 18.6 µM]. Further, the Potency entry in experiment [9], in [10] and in experiment [16] was “inactive” each time. The compound was called inactive in experiment [11]. Moreover, the Potency is 10.3 µM (active) in experiment [12], 14.6 µM (active) in experiment [13], 9.2 µM (active) in experiment [14] and 5.17 µM (active) in [20].

With `CCN(CC)CCNC(=O)COc1ccc(Cl)cc1`, the result in experiment [1], in [2], in [3], in experiment [4], in experiment [5] and in experiment [6] was inactive. The outcome in experiment [7], in experiment [8], in experiment [11] and in [15] was inactive. Also, the Potency result in [9], in experiment [10], in experiment [13], in experiment [14] and in experiment [16] was “inactive” in each case.

In the case of `CC1(O)CSC(C)(O)CS1` (stereo not drawn), the outcome in experiment [1], in experiment [2], in [3], in [4], in experiment [5] and in experiment [6] was inactive. Moreover, the outcome in [7], in experiment [8], in experiment [11] and in [19] was inactive. In addition, the Potency result in experiment [9], in experiment [10], in [17], in [18], in experiment [16] and in [20] was “inactive” throughout. The Potency in experiment [13] and in experiment [14] was 61.1 µM (active) in each case.

On to `CCCNC(C)C(=O)Nc1c(C)csc1C(=O)OC` (stereo not drawn), for which, in experiment [1], the fluorescence, % of fluorescein was -0.0722% [at 18.6 µM]. For the same compound, the fluorescence, % of fluorescent control is -0.0092% [at 18.6 µM] in [2], 0.0164% [at 18.6 µM] in experiment [4], -0.0067% [at 18.6 µM] in experiment [6] and 0.025% [at 18.6 µM] in experiment [8]. The activity change in experiment [3] is -0.0482% [at 18.6 µM]. Moreover, the fluorescence, % of Rose Bengal in [5] is -0.056% [at 18.6 µM]. Also, the fluorescence, % of fluorescein control in experiment [7] is 0.063% [at 18.6 µM]. Moreover, the Potency result in experiment [9], in experiment [10], in [12], in [14] and in experiment [20] was “inactive” in each case. Further, the outcome in [11] was inactive.

Consider `Cn1cnc2c(F)c(Nc3ccc(Br)cc3Cl)c(C(=O)NOCCO)cc21`, for which the outcome in experiment [1], in [2], in experiment [3], in [4], in experiment [5] and in experiment [6] was inactive. The compound was called inactive in experiment [7] and in [8]. Moreover, the Potency result in experiment [9], in [12], in [13], in experiment [14], in experiment [17] and in experiment [18] was “inactive” in each case. For the same compound, the Potency entry in experiment [16] is “inactive”.
